Compound activity: PubChem BioAssay, National Center for Advancing Translational Sciences (NCATS)
The list is not random: actives were taken first. Their share in the collection is about 1.8%.
JMJD2E inh = blocks human JMJD2E demethylase activity; JMJD2E catalytic domain, FDH-coupled NADH fluorescence (FDH is formaldehyde dehydrogenase); Potency, µM (series often up to 57.1 µM), for the others: top-dose activity change, negative = inhibition, most hits filed as inhibitors; actives 1.6% (n = 230,000); active means well fitted inhibition curve with a large enough effect, not every such curve was filed as active; inconclusive means small, poorly fitted or top-dose-only effect, or another doubt; inactive means no such curve, though single readings can be large or run the other way;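 further: 0% = wells with enzyme and -100% = buffer wells without enzyme; nearly all actives have a fitted effect of over 50% in size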
L3MBTL1 inh = L3MBTL1 (human) inhibition; AlphaScreen L3MBTL1–H3K9me1 peptide binding; Q9Y468; Potency, µM (top dose mostly 57.1 µM), for inactives: top-dose activity, negative = inhibition, actives largely listed as inhibitors; actives 0.66% (n = 230,000); further: on the % scale 0 is the no-effect control and ±100 the full control effect; nearly all actives have a fitted effect of over 60% in size
Target sequence (Q9Y468 whole entry, looked up): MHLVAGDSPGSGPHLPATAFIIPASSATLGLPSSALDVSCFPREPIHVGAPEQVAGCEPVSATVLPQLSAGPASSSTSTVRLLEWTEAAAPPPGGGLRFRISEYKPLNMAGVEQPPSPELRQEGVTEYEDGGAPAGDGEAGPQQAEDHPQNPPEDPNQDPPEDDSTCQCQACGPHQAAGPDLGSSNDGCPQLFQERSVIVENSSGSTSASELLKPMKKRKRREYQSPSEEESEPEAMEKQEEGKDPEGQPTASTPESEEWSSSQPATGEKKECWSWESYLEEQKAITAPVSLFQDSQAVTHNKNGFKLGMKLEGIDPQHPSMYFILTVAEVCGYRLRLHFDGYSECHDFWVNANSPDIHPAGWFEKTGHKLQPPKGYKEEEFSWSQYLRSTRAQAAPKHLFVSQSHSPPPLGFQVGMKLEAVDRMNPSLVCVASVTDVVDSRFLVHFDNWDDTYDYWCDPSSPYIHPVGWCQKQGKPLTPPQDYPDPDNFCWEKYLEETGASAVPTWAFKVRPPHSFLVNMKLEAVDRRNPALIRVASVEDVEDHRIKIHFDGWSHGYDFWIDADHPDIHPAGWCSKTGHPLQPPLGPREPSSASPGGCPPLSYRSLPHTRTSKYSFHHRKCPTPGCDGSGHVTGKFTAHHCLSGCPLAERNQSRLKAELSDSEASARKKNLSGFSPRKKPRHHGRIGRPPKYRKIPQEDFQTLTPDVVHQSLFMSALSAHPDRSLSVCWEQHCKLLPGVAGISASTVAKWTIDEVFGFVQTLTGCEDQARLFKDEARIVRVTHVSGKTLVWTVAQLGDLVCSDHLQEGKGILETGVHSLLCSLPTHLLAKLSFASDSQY
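L3MBTL1 50 nM + b-AHA-H3(1-15)K9me1 75 nM, 30 min RT; compound added, 30 min RT; streptavidin donor/Ni-chelate acceptor beads 10 ug/mL each final, 30 min RT dark; AlphaScreen read.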
HTT ATP protect = protects HTT-Q103 PC12 cells, measured by ATP; PC12 HTT-Q103 induced, cytoprotection, ATP luminescence, 40 h; Potency, µM (doses to about 56.4 µM), for the others: cytoprotection (ATP increase), most hits filed as activators; actives 0.14% (n = 230,000); AID 1471; further: % of control where 0% means no effect; nearly all actives have a fitted effect of over 45% in size
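Compounds were screened for protection of PC12 cells against cell death after tebufenozide induction (100 nM final) of mutant Huntingtin exon 1 (Q103) fused to GFP.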
HttQ103 aggreg = mutant huntingtin aggregation inhibition. Potency, µM (top dose mostly 46.1 µM), without a hit: top-dose activity change, negative = inhibition, hits mostly inhibitors. PC12 HttQ103-GFP aggregates, Acumen cytometry, 40 h. actives 1.1% (n = 220,000); further: on the % scale 0 is the no-effect control and ±100 the full control effect; nearly all actives have a fitted effect of over 60% in size
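Steps: seed 1500 PC12 HTTQ103-GFP cells/well; add tebufenozide, 100 nM final; add compound titration; add ATPLite reagent; quantify GFP aggregates by laser scanning cytometry.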
Starred values were filed as active, the others as inactive; ? = inconclusive; . = no result given; [ ] = another dose, or the depositor's remark. Unless noted, the call rests on the fitted dose curve; in most records, active means well fitted curve in the direction sought with a large enough effect; inconclusive means small, poorly fitted or top-dose-only effect, or another doubt; inactive means no such curve, though single readings can be large; an effect the other way counts as inactive or inconclusive. Potency means the concentration at half of the fitted maximal effect.

SMILES	JMJD2E inh	L3MBTL1 inh	HTT ATP protect	HttQ103 aggreg
O=C(N/N=C/c1sc2ccccc2c1O)c1ccccc1	22.4µM*	-10.6%	-79.2%[10 µM]	3.16µM*
CCOc1ccccc1N1CCN(Cc2cccc(OC)c2O)CC1	1.2%	-1.2%	17.3%	-17.5%
O=C(O)c1ccc(NC2=C(Cl)C(=O)c3ccccc3C2=O)cc1	-14.0%	?	-96.7%[10 µM]	?
CCC[C@@H]1C[C@@]1(CCC)C(NC(=O)c1cccs1)c1ccc(Cl)cc1 (stereo partly drawn)	7.3%	.	-7.3%	.
Oc1c(CN2CCCCC2)cc(COCc2ccccc2)c2cccnc12	-3.3%	12.6µM*	-69.1%[10 µM]	?
CC(=O)C1=C(C)NC(SCC(=O)c2ccccc2)=C(C#N)C1CC(C)C (stereo not drawn)	?	.	-15.5%[0.074 µM]	1.58µM*
N[C@@H](Cc1nn[nH]n1)C(=O)O	.	.	-21.6%[10 µM]	.
COc1ccc(COC(=O)N/N=C2/C[C@@H](O)[C@@H](O)[C@@H]3[C@@H]4C(=O)N(C[C@@H]5CCCO5)C(=O)[C@H]4CC[C@H]23)cc1	.	.	-2.5%[10 µM]	.
O=C1CC2(CCCC2)CC(=O)N1CCCCNC[C@H]1COc2ccccc2O1	10.2%	.	15.0%	.
Cc1cccc(C)c1NC(=O)CSc1nc(-c2ccco2)cc(C(F)(F)F)n1	-4.0%	4.6%	16.2%[10 µM]	-13.0%
CCOC(=O)c1c(-c2cccs2)csc1NC(=O)C(C)(C)C	?	.	-73.5%	14.1µM*
O=c1nc2s/c(=C\c3ccc(-c4ccccc4[N+](=O)[O-])o3)c(=O)n2nc1-c1ccccc1	8.5%	2.24µM*	.	?
Oc1ccc(CN2CCc3ccccc3C2)c2cccnc12	?	.	-91.0%	?
CN(C)c1ccc(/C=C(\Cl)c2nc3ccccc3s2)cc1	-2.7%	10µM*	-20.5%[1.9 µM]	-1.6%
O=S(=O)(Nc1c(S(=O)(=O)c2ccccc2)c2nc3ccccc3nc2n1C1CCCCC1)c1ccccc1	?	?	-48.6%[10 µM]	-6.1%
O=C(Nc1nnc(C(F)(F)F)s1)C1COc2ccccc2O1 (stereo not drawn)	-2.8%	.	-23.3%	25.1µM*
CCCCC/C=C\C\C=C/C=C/C=C/[C@@H](O)[C@@H](O)CCCC(=O)O	2.6%	.	-22.4%	.
COc1ccc(C(OCCN2CCC[C@@H](C(=O)O)C2)(c2ccc(OC)cc2)c2ccc(OC)cc2)cc1	4.4%	.	13.8%	.
CCOC(=O)C1=CC2(CC)CCCN3CCc4c(n1c1ccccc41)C32 (stereo not drawn)	.	.	12.5%	16.0%
CC[C@@]1(c2ccccc2)NC(=O)N(C)C1=O	.	.	16.4%	-2.9%
Cc1ccc(O)c(N=Cc2cc(Cc3ccccc3)cc([N+](=O)[O-])c2O)c1	28.2µM*	-19.7%	-31.3%[1.9 µM]	8.4%[9.22 µM]
Cc1ccc(N=Cc2ccc(O)cc2O)cc1F	-4.5%	-4.7%[11.4 µM]	3.9%	3.16µM*
COc1cccc(/C=N\NC(=O)Cn2nnc3ccccc32)c1O	28.2µM*	-8.3%	-8.7%[10 µM]	-13.3%[9.22 µM]
O=C(CSc1nc(-c2ccco2)cc(C(F)(F)F)n1)Nc1ccccc1C(F)(F)F	-17.2%	?	3.16µM*	?
O=c1c(O)cccc2cc(O)c(O)c(O)c12	3.98µM*	0.562µM*	16.2%[10 µM]	9.3%[9.22 µM]
SMILES	JMJD2E inh	L3MBTL1 inh	HTT ATP protect	HttQ103 aggreg
O=C(Oc1ccccc1)N1CCC2(CC1)CCN(c1ccccn1)CC2	.	.	-14.6%	.
Cc1ccc(O)c(C=Nc2cc(C)ccc2O)c1	20µM*	-8.5%	.	?
O=C(NCc1ccccn1)C(=O)N/N=C/c1ccccc1O	6.31µM*	.	-3.6%[10 µM]	-35.9%[9.22 µM]
C=CCn1c(NS(=O)(=O)c2ccccc2)c(S(=O)(=O)c2ccc(C)cc2)c2nc3ccccc3nc21	0.5%	3.55µM*	-17.6%[10 µM]	0.8%
O=C(C1CCC(CNS(=O)(=O)c2cccc3nsnc23)CC1)N1CC=C(c2ccccc2)CC1 (stereo not drawn)	-9.3%	.	-36.3%	8.91µM*
C(=N\Nc1nc(Nc2ccccc2)nc(Nc2ccccc2)n1)/c1cccnc1	11.2%	-2.9%	-9.0%[10 µM]	4.47µM*
O=C1N/C(=N\N=C\c2ccccn2)SC1Cc1cccc(SC(F)F)c1 (stereo not drawn)	10.4%	4.5%	-77.7%[10 µM]	5.62µM*
CCN1/C(=C/C=C/C=C/c2sc3ccccc3[n+]2CC)Sc2ccccc21	22.4µM*	?	-98.8%	3.98µM*
CC(=O)NCCNc1ncnc2ccc(-c3ccc(C(=O)N(C)C)cc3)cc12	?	.	14.4%	.
CCN1C(=O)/C(=C/C=C2/CCCN2C)OC1=S	11.2µM*	-12.4%	8.6%[10 µM]	7.2%[9.22 µM]
COc1cc(/C=C2\N=C3CCCCCN3C2=O)ccc1O	-9.1%	.	-10.9%	-9.3%
COc1cccc(/C=N/Nc2nc3ccccc3n3cnnc23)c1	-2.9%	0.4%	-7.9%[1.9 µM]	-12.3%
COc1cccc(Nc2ncc3nc(-c4cccs4)c(=O)n(C[C@H]4CCCO4)c3n2)c1	.	.	1.2%	.
O=C(O)c1cc(O)c2c(c1)[C@@H]([C@H]1c3cc(C(=O)O)cc(O)c3C(=O)c3c(O[C@@H]4O[C@H](CO)[C@@H](O)[C@H](O)[C@H]4O)cccc31)c1cccc(O[C@@H]3O[C@H](CO)[C@@H](O)[C@H](O)[C@H]3O)c1C2=O	.	0.112µM*	.	.
O=C1N/C(=N\N=C\c2cccnc2)SC1Cc1ccc(SC(F)F)cc1 (stereo not drawn)	-1.8%	.	-68.1%[10 µM]	5.62µM*
COc1ccc(-c2nc(-c3ccccc3)oc2Nc2c(C)cccc2C)cc1	-4.2%	.	16.4%	.
O=S(=O)(c1ccc(Cl)c(Cl)c1)c1snnc1-c1ccccc1	-0.3%	.	-91.9%	?
CCC/C=N/NC(=O)c1cc(-c2ccccc2)nc2ccccc12	?	-0.6%	5.4%[10 µM]	-12.2%
COC(=O)C=P(c1ccccc1)(c1ccccc1)c1ccccc1	4.2%	.	-10.3%	.
c1ccc(C2Oc3ccccc3C3CC(c4cccs4)=NN32)cc1 (stereo not drawn)	3.1%	-3.2%	16.9%[10 µM]	-1.3%
CCN(C(=O)CSc1nc2cc(Cl)ccc2c(=O)n1CC(C)C)C1CCS(=O)(=O)C1 (stereo not drawn)	.	-0.2%	.	.
COc1ccc(CNC(=O)c2c(O)c3cccc4c3n(c2=O)CCC4)cc1	0.794µM*	2.8%	-7.8%	?
CNc1ncnc2c1ncn2[C@@H]1O[C@H](CO)[C@H](O)[C@H]1O	2.5%	.	.	.
O=C(N/N=C/c1ccccc1Cl)c1n[nH]c2c1CCCC2	1.8%	3.1%	-13.4%[10 µM]	12.6µM*
CC1=CC2(O)OCCN(CCO)C2=CC1=O (stereo not drawn)	25.1µM*	?	-4.2%[10 µM]	-6.9%
CC(C)=NOC[C@@H](O)COCc1ccco1	.	.	-21.7%[10 µM]	.
CCOC(=O)c1c(C)[nH]c(C)c1C(=O)CSc1nc2ccccc2c(=O)n1-c1ccc(Cl)cc1	?	-2.3%	.	20µM*
COC(=O)/C=C\c1cc(O)ccc1O	31.6µM*	.	-83.2%	.
